# The supplement of paper PMC4466140
# Target: AgAbp1
# Assay: SPOT peptide array binding signal intensity (averaged, normalized) (arbitrary units (background-subtracted, floor 0; scale differs between SH3 domains)); higher = stronger binding of the SH3 domain to the peptide
# Experimental: (§1)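 GST-tagged SH3 domains from S. cerevisiae (Sc), A. gossypii (Ag), C. albicans (Ca) and S. pombe (Sp) were incubated at 10 ug/ml overnight at 4 C on cellulose SPOT membranes carrying 292 synthetic 15-mer peptides mined from the S. cerevisiae proteome (cysteines replaced by serines). Binding was detected with anti-GST antibody, HRP secondary and chemiluminescence, quantified with Genespotter, and reported as normalized spot intensities averaged over biological replicates.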
row,Binder,SPOT peptide array binding signal intensity
1,KRKRFNLLLPKPYLT,46

# Target: AgBbc1
# Assay: as above
# Experimental: as §1
row,Binder,SPOT peptide array binding signal intensity
1,KRKRFNLLLPKPYLT,16.5

# Target: AgBem1-D1
# Assay: as above
# Experimental: as §1
row,Binder,SPOT peptide array binding signal intensity
1,KRKRFNLLLPKPYLT,136

# Target: AgBzz1-D1
# Assay: as above
# Experimental: as §1
row,Binder,SPOT peptide array binding signal intensity
1,KRKRFNLLLPKPYLT,33

# Target: AgBzz1-D2
# Assay: as above
# Experimental: as §1
row,Binder,SPOT peptide array binding signal intensity
1,KRKRFNLLLPKPYLT,19.5

# Target: AgCyk3
# Assay: as above
# Experimental: as §1
row,Binder,SPOT peptide array binding signal intensity
1,KRKRFNLLLPKPYLT,3

# Target: AgFus1
# Assay: as above
# Experimental: as §1
row,Binder,SPOT peptide array binding signal intensity
1,KRKRFNLLLPKPYLT,356

# Target: AgHof1
# Assay: as above
# Experimental: as §1
row,Binder,SPOT peptide array binding signal intensity
1,KRKRFNLLLPKPYLT,49.5

# Target: AgHse1
# Assay: as above
# Experimental: as §1
row,Binder,SPOT peptide array binding signal intensity
1,KRKRFNLLLPKPYLT,745

# Target: AgLsb1
# Assay: as above
# Experimental: as §1
row,Binder,SPOT peptide array binding signal intensity
1,KRKRFNLLLPKPYLT,14.5

# Target: AgLsb4
# Assay: as above
# Experimental: as §1
row,Binder,SPOT peptide array binding signal intensity
1,KRKRFNLLLPKPYLT,104

# Target: AgMyo5
# Assay: as above
# Experimental: as §1
row,Binder,SPOT peptide array binding signal intensity
1,KRKRFNLLLPKPYLT,0.75

# Target: AgNbp2
# Assay: as above
# Experimental: as §1
row,Binder,SPOT peptide array binding signal intensity
1,KRKRFNLLLPKPYLT,99

# Target: AgRvs167
# Assay: as above
# Experimental: as §1
row,Binder,SPOT peptide array binding signal intensity
1,KRKRFNLLLPKPYLT,6.17

# Target: AgSho1
# Assay: as above
# Experimental: as §1
row,Binder,SPOT peptide array binding signal intensity
1,KRKRFNLLLPKPYLT,58

# Target: AgSla1-D1-D2
# Assay: as above
# Experimental: as §1
row,Binder,SPOT peptide array binding signal intensity
1,KRKRFNLLLPKPYLT,578

# Target: AgSla1-D3
# Assay: as above
# Experimental: as §1
row,Binder,SPOT peptide array binding signal intensity
1,KRKRFNLLLPKPYLT,4

# Target: CaAbp1-D1
# Assay: as above
# Experimental: as §1
row,Binder,SPOT peptide array binding signal intensity
1,KRKRFNLLLPKPYLT,458

# Target: CaAbp1-D2
# Assay: as above
# Experimental: as §1
row,Binder,SPOT peptide array binding signal intensity
1,KRKRFNLLLPKPYLT,418

# Target: CaBbc1
# Assay: as above
# Experimental: as §1
row,Binder,SPOT peptide array binding signal intensity
1,KRKRFNLLLPKPYLT,39.5

# Target: CaBem1-D1
# Assay: as above
# Experimental: as §1
row,Binder,SPOT peptide array binding signal intensity
1,KRKRFNLLLPKPYLT,31

# Target: CaBzz1-D1
# Assay: as above
# Experimental: as §1
row,Binder,SPOT peptide array binding signal intensity
1,KRKRFNLLLPKPYLT,28

# Target: CaBzz1-D2
# Assay: as above
# Experimental: as §1
row,Binder,SPOT peptide array binding signal intensity
1,KRKRFNLLLPKPYLT,46.5

# Target: CaCyk3
# Assay: as above
# Experimental: as §1
row,Binder,SPOT peptide array binding signal intensity
1,KRKRFNLLLPKPYLT,5

# Target: CaFus1
# Assay: as above
# Experimental: as §1
row,Binder,SPOT peptide array binding signal intensity
1,KRKRFNLLLPKPYLT,548

# Target: CaHof1
# Assay: as above
# Experimental: as §1
row,Binder,SPOT peptide array binding signal intensity
1,KRKRFNLLLPKPYLT,1.5

# Target: CaHse1
# Assay: as above
# Experimental: as §1
row,Binder,SPOT peptide array binding signal intensity
1,KRKRFNLLLPKPYLT,25.5

# Target: CaLsb1
# Assay: as above
# Experimental: as §1
row,Binder,SPOT peptide array binding signal intensity
1,KRKRFNLLLPKPYLT,8

# Target: CaLsb4
# Assay: as above
# Experimental: as §1
row,Binder,SPOT peptide array binding signal intensity
1,KRKRFNLLLPKPYLT,43.5

# Target: CaMyo5
# Assay: as above
# Experimental: as §1
row,Binder,SPOT peptide array binding signal intensity
1,KRKRFNLLLPKPYLT,1

# Target: CaNbp2
# Assay: as above
# Experimental: as §1
row,Binder,SPOT peptide array binding signal intensity
1,KRKRFNLLLPKPYLT,192

# Target: CaRvs167
# Assay: as above
# Experimental: as §1
row,Binder,SPOT peptide array binding signal intensity
1,KRKRFNLLLPKPYLT,8.5

# Target: CaRvs167-3
# Assay: as above
# Experimental: as §1
row,Binder,SPOT peptide array binding signal intensity
1,KRKRFNLLLPKPYLT,692

# Target: CaSho1
# Assay: as above
# Experimental: as §1
row,Binder,SPOT peptide array binding signal intensity
1,KRKRFNLLLPKPYLT,592

# Target: CaSla1-D1-D2
# Assay: as above
# Experimental: as §1
row,Binder,SPOT peptide array binding signal intensity
1,KRKRFNLLLPKPYLT,1

# Target: CaSla1-D3
# Assay: as above
# Experimental: as §1
row,Binder,SPOT peptide array binding signal intensity
1,KRKRFNLLLPKPYLT,6.5

# Target: ScAbp1
# Assay: as above
# Experimental: as §1
row,Binder,SPOT peptide array binding signal intensity
1,KRKRFNLLLPKPYLT,24

# Target: ScBbc1
# Assay: as above
# Experimental: as §1
row,Binder,SPOT peptide array binding signal intensity
1,KRKRFNLLLPKPYLT,6

# Target: ScBem1-D1
# Assay: as above
# Experimental: as §1
row,Binder,SPOT peptide array binding signal intensity
1,KRKRFNLLLPKPYLT,22

# Target: ScBzz1-D1
# Assay: as above
# Experimental: as §1
row,Binder,SPOT peptide array binding signal intensity
1,KRKRFNLLLPKPYLT,3

# Target: ScBzz1-D2
# Assay: as above
# Experimental: as §1
row,Binder,SPOT peptide array binding signal intensity
1,KRKRFNLLLPKPYLT,40

# Target: ScCyk3
# Assay: as above
# Experimental: as §1
row,Binder,SPOT peptide array binding signal intensity
1,KRKRFNLLLPKPYLT,58

# Target: ScFus1
# Assay: as above
# Experimental: as §1
row,Binder,SPOT peptide array binding signal intensity
1,KRKRFNLLLPKPYLT,570

# Target: ScHof1
# Assay: as above
# Experimental: as §1
row,Binder,SPOT peptide array binding signal intensity
1,KRKRFNLLLPKPYLT,≤ 0

# Target: ScHse1
# Assay: as above
# Experimental: as §1
row,Binder,SPOT peptide array binding signal intensity
1,KRKRFNLLLPKPYLT,1210

# Target: ScLsb1
# Assay: as above
# Experimental: as §1
row,Binder,SPOT peptide array binding signal intensity
1,KRKRFNLLLPKPYLT,34.8

# Target: ScLsb2
# Assay: as above
# Experimental: as §1
row,Binder,SPOT peptide array binding signal intensity
1,KRKRFNLLLPKPYLT,8.5

# Target: ScLsb3
# Assay: as above
# Experimental: as §1
row,Binder,SPOT peptide array binding signal intensity
1,KRKRFNLLLPKPYLT,114

# Target: ScLsb4
# Assay: as above
# Experimental: as §1
row,Binder,SPOT peptide array binding signal intensity
1,KRKRFNLLLPKPYLT,10

# Target: ScMyo3
# Assay: as above
# Experimental: as §1
row,Binder,SPOT peptide array binding signal intensity
1,KRKRFNLLLPKPYLT,1.5

# Target: ScMyo5
# Assay: as above
# Experimental: as §1
row,Binder,SPOT peptide array binding signal intensity
1,KRKRFNLLLPKPYLT,0.5

# Target: ScNbp2
# Assay: as above
# Experimental: as §1
row,Binder,SPOT peptide array binding signal intensity
1,KRKRFNLLLPKPYLT,158

# Target: ScPex13
# Assay: as above
# Experimental: as §1
row,Binder,SPOT peptide array binding signal intensity
1,KRKRFNLLLPKPYLT,0.75

# Target: ScRvs167
# Assay: as above
# Experimental: as §1
row,Binder,SPOT peptide array binding signal intensity
1,KRKRFNLLLPKPYLT,5

# Target: ScSho1
# Assay: as above
# Experimental: as §1
row,Binder,SPOT peptide array binding signal intensity
1,KRKRFNLLLPKPYLT,474

# Target: ScSla1-D1-D2
# Assay: as above
# Experimental: as §1
row,Binder,SPOT peptide array binding signal intensity
1,KRKRFNLLLPKPYLT,96

# Target: ScSla1-D3
# Assay: as above
# Experimental: as §1
row,Binder,SPOT peptide array binding signal intensity
1,KRKRFNLLLPKPYLT,2.75

# Target: SpAbp1-D1
# Assay: as above
# Experimental: as §1
row,Binder,SPOT peptide array binding signal intensity
1,KRKRFNLLLPKPYLT,146

# Target: SpBbc1
# Assay: as above
# Experimental: as §1
row,Binder,SPOT peptide array binding signal intensity
1,KRKRFNLLLPKPYLT,10.8

# Target: SpBzz1-D1
# Assay: as above
# Experimental: as §1
row,Binder,SPOT peptide array binding signal intensity
1,KRKRFNLLLPKPYLT,94.5

# Target: SpBzz1-D2
# Assay: as above
# Experimental: as §1
row,Binder,SPOT peptide array binding signal intensity
1,KRKRFNLLLPKPYLT,≤ 0

# Target: SpCyk3
# Assay: as above
# Experimental: as §1
row,Binder,SPOT peptide array binding signal intensity
1,KRKRFNLLLPKPYLT,4

# Target: SpHof1
# Assay: as above
# Experimental: as §1
row,Binder,SPOT peptide array binding signal intensity
1,KRKRFNLLLPKPYLT,136

# Target: SpHof1-2
# Assay: as above
# Experimental: as §1
row,Binder,SPOT peptide array binding signal intensity
1,KRKRFNLLLPKPYLT,32.5

# Target: SpHof1-3
# Assay: as above
# Experimental: as §1
row,Binder,SPOT peptide array binding signal intensity
1,KRKRFNLLLPKPYLT,403

# Target: SpHse1
# Assay: as above
# Experimental: as §1
row,Binder,SPOT peptide array binding signal intensity
1,KRKRFNLLLPKPYLT,366

# Target: SpLsb1
# Assay: as above
# Experimental: as §1
row,Binder,SPOT peptide array binding signal intensity
1,KRKRFNLLLPKPYLT,3.75

# Target: SpLsb4
# Assay: as above
# Experimental: as §1
row,Binder,SPOT peptide array binding signal intensity
1,KRKRFNLLLPKPYLT,47

# Target: SpMyo1
# Assay: as above
# Experimental: as §1
row,Binder,SPOT peptide array binding signal intensity
1,KRKRFNLLLPKPYLT,2.5

# Target: SpNbp2
# Assay: as above
# Experimental: as §1
row,Binder,SPOT peptide array binding signal intensity
1,KRKRFNLLLPKPYLT,492

# Target: SpPex13
# Assay: as above
# Experimental: as §1
row,Binder,SPOT peptide array binding signal intensity
1,KRKRFNLLLPKPYLT,8.5

# Target: SpRvs167
# Assay: as above
# Experimental: as §1
row,Binder,SPOT peptide array binding signal intensity
1,KRKRFNLLLPKPYLT,12.7

# Target: SpSla1-D1-D2
# Assay: as above
# Experimental: as §1
row,Binder,SPOT peptide array binding signal intensity
1,KRKRFNLLLPKPYLT,3

# Target: SpSla1-D3
# Assay: as above
# Experimental: as §1
row,Binder,SPOT peptide array binding signal intensity
1,KRKRFNLLLPKPYLT,16.5
